The nature of test [1]: Cell Viability - SK-N-SH (AID 435; calls by dose curve;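 note: potency is the fitted concentration of half-maximal effect; compound exposure lasted 40 h at 37 °C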). The conditions noted are these: SK-N-SH neuroblastoma cell viability qHTS. A digest of the protocol: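 Human neuroblastoma line, 40 h exposure at 37 °C, ATP quantified via luciferase luminescence; DMSO and 100 uM tamoxifen define 0 and 100% inhibition for AC50 fitting.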
Test [2] in a line: Cell Viability - NIH 3T3 (AID 541).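 Note: plate controls were DMSO alone for no effect and tamoxifen positive control for full effect; nearly all actives have a fitted effect of over 25% in size.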 The conditions noted are these: NIH 3T3 cell viability, qHTS; activity change, negative = cytotoxicity: at 92.2 µM (top of the series). The procedure, abridged:
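Mouse NIH 3T3 fibroblasts, 1000 cells/well, rested 5 hr at 37 °C, then exposed to compound for 40 hr at 37 °C in complete medium. Viability read as intracellular ATP by CellTiter-Glo luminescence; AC50 from Hill-equation fits of concentration-response data.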

Test [3] can be described thus: Cellular Toxicity (caspase-3) Jurkat (AID 655).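 Note: cells exposed to compound for 16 h at 37 °C before reading.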 The conditions noted are these: Jurkat caspase-3 activation, luminescence, DMSO = 0%, tamoxifen = 100%; at 92.2 µM (top of the series). The procedure, abridged: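 qHTS in human Jurkat T-cell leukemia line: 16 hr compound treatment at 37 °C, caspase-3/7 activity measured by Caspase-Glo luminescence. AC50 derived from Hill equation.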

A short description of test [4]: Cellular Toxicity (caspase-3) BJ (AID 658). The conditions noted are these: BJ fibroblasts, luminescence, normalized: DMSO 0%, staurosporine 100%; series mostly up to 91.7 µM. The procedure, abridged: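 Luminescent aminoluciferin-substrate cleavage reports caspase 3/7 activity in normal human BJ fibroblasts after 16 hr compound exposure at 37 °C. Normalized to DMSO (basal) and 10 uM staurosporine (100%); AC50 from Hill fit of concentration-response.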

Test [5] is described as follows: Cellular Toxicity (caspase-3) SK-N-SH (AID 661). The conditions noted are these: SK-N-SH caspase-3 activation, qHTS, DMSO as zero, staurosporine as full; series mostly up to 91.7 µM. A digest of the protocol: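 Human SK-N-SH neuroblastoma cells, 1500/well, were exposed to compounds for 16 hours at 37 °C. Caspase-Glo 3/7 luminescence was normalized to DMSO (basal) and 10 uM staurosporine (100%), and AC50 came from a Hill fit.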

Test [6] is described as follows: Cellular Toxicity (caspase-3) Hek293 (AID 664).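 Note: cells exposed to compound for 16 h at 37 °C before readout.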 The conditions noted are these: HEK293 caspase-3 activation, DMSO = 0%, 100 µM tamoxifen = 100%; series mostly up to 92.2 µM. The procedure, abridged: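 HEK293 cells in complete medium treated 16 h at 37 °C, then Caspase-Glo 3/7 luminescence read after 20 min at room temperature. Normalized to DMSO and 100 uM tamoxifen; AC50 from Hill fit of concentration-response.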

Test [7] in a line: Cellular Toxicity (caspase-3) N2a (AID 665).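 Note: compound exposure lasted 16 h at 37 °C before readout.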 The conditions noted are these: N2a cells, luminescence, normalized: DMSO 0%, 10 µM staurosporine 100%; at 92.2 µM (top of the series). The procedure, abridged: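 Mouse N2a neuroblastoma cells, 1500 per well, treated 16 h at 37 °C in complete medium; caspase-3/7 activity by Caspase-Glo luminescence after 1 h. Normalized to DMSO and 10 uM staurosporine; AC50 from Hill fits.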

Test [8] is described as follows: Cellular Toxicity (caspase-3) Renal Proximal Tubule (AID 667).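 Note: cells exposed to compound for 16 hours at 37 °C before detection.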 The conditions noted are these: renal proximal tubule cells; at 91.7 µM (top of the series), primary cells freshly taken from rat, solvent-only wells 0%, staurosporine 100% unless noted. The procedure, abridged:
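Caspase-Glo 3/7 read-out, rat primary kidney proximal tubule cells. Compound exposure 16 h, 37 °C; detection after 1 h at RT. Activity scaled to DMSO and 10 uM staurosporine.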

Test [9] can be described thus: MultiTox-Fluor Cytotoxicity Assay - LYMP1-001 - Dead Cells (AID 946).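 Note: 0% = DMSO and 100% = tetraoctylammonium bromide.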 The conditions noted are these: LYMP1-001 lymphoblastoid cells, dead-cell protease fluorescence; series mostly up to 92.2 µM. A digest of the protocol: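 Seed 2500 LYMP1-001 cells/well, incubate 5 hr at 37 C; add compound, 16 hr at 37 C; add MultiTox-Fluor reagent, 60 min RT; read dead-cell fluorescence Ex/Em=485/520. Normalize to DMSO and 15 uM tetraoctylammonium bromide.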

A short description of test [10]: Cell Viability - LYMP2-021 (AID 974).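 Note: compound exposure lasts 24 hours at 37 °C; % is set by controls: 0 for no effect and ±100 for the full control effect; nearly all actives have a fitted effect of over 55% in size.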 The conditions noted are these: LYMP2-021 lymphoblastoid cells viability; series mostly up to 92.2 µM. A digest of the protocol: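 Human lymphoblastoid LYMP2-021 cells, 2500/well in complete medium, treated 24 hours at 37 C. Intracellular ATP by CellTiter-Glo luminescence (30 min, RT); AC50 from Hill fits of concentration-response.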

For test [11], the target named is Bile acid receptor (Homo sapiens) (UniProt Q96RI1). In words: qHTS assay for small molecule antagonists of farnesoid X receptor signaling (AID 588526; calls by dose curve; note: % is set by controls: 0 for no effect and ±100 for the full control effect). The conditions noted are these: HEK293T FXR-UAS-bla, beta-lactamase ratio, antagonist mode; series mostly up to 76.7 µM. A digest of the protocol:
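Concentration-response titrations were fitted to the Hill equation for half-maximal inhibition and maximal response, with data normalised to 50 uM chenodeoxycholic acid and DMSO control wells. Cells: FXR-UAS-bla HEK293T, dialyzed FBS.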

The nature of test [12]: qHTS assay for small molecule antagonists of peroxisome proliferator-activated receptor delta signaling (AID 588535; active = well fitted inhibition curve with a large enough effect in the signal ratio, with a control signal flat, not every such curve was filed as active; the % refers to the signal ratio;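 for max response: cells co-treated with a PPAR-delta agonist as stimulator during compound exposure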). The conditions noted are these: HEK293T PPARd-UAS-bla, beta-lactamase FRET ratio, 18 h; 460 nm channel. The procedure, abridged:
(§1)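 Reporter: UAS-bla under PPAR-delta response element, HEK293T host. Medium: 2% charcoal/dextran FBS. Dosing: titration, 18 hrs, 37 C. Detection: CCF4, 2 hrs RT, 405 ex/460 and 530 em.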

Test [13] deals with Peroxisome proliferator-activated receptor delta (Homo sapiens) (UniProt Q03181). Described as above. The conditions noted are these: HEK293T PPARd-UAS-bla, beta-lactamase FRET ratio, 18 h; series mostly up to 76.7 µM. The procedure, abridged: as §1
The target of test [14] is Vitamin D3 receptor (Homo sapiens) (UniProt P11473). In words: qHTS assay for small molecule antagonists of vitamin D receptor signaling (AID 588541; calls by dose curve;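 note: receptor activated by calcitriol during compound treatment; % is set by controls: 0 for no effect and ±100 for the full control effect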). The conditions noted are these: HEK293T VDR-UAS-bla, beta-lactamase ratio, antagonist mode; series mostly up to 76.7 µM. The procedure, abridged: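 VDR-UAS-bla HEK293T cells (2000/well, 2% charcoal-stripped FBS) were treated with titrated compounds plus 1-alpha,25-dihydroxyvitamin D3 (50 nM or 3 nM final) for 16 h at 37 C. CCF4 beta-lactamase fluorescence was read; Hill fits gave IC50.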

The target is the same in test [15]. In words: qHTS assay for small molecule agonists of vitamin D receptor signaling (AID 588543; calls by dose curve;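 note: 0% = DMSO basal and 100% = reference agonist control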). The conditions noted are these: HEK293T VDR-UAS-bla, beta-lactamase ratio, 16 h; series mostly up to 76.8 µM. A digest of the protocol:
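Measured: β-lactamase reporter activity (CCF4, 405 nm excitation, 460/530 nm emission) in HEK293T VDR-UAS-bla cells after 16 h compound exposure at 37 °C. Normalization against 50 nM 1α,25-dihydroxyvitamin D3 and DMSO; Hill-fit EC50.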

Test [16] can be described thus: Cell Viability - BJ (AID 421; calls by dose curve;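 note: potency is the fitted concentration of half-maximal effect; cells exposed to compound for 40 hours at 37 °C before readout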). The conditions noted are these: BJ fibroblast viability, qHTS. A digest of the protocol: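 Cytotoxicity in human BJ foreskin fibroblasts is scored as loss of cellular ATP after a 40-hour exposure, measured by luciferase luminescence. Controls are DMSO and 100 uM tamoxifen.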
A short description of test [17]: Cellular Toxicity (caspase-3) H-4-II-E (AID 663).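 Note: cells exposed to compound for 16 hr before readout.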 The conditions noted are these: H-4-II-E rat hepatoma, scaled: DMSO 0%, 100 µM tamoxifen 100%; series mostly up to 92.2 µM. The procedure, abridged:
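Luminescence from caspase-cleaved aminoluciferin substrate, read 20 min after reagent addition, reports caspase 3/7 activation in rat H-4-II-E cells after 16 hr compound exposure. Normalized to DMSO (basal) and 100 uM tamoxifen (100%); AC50 from Hill fits.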

The target in test [18] is Peroxisome proliferator-activated receptor gamma (Homo sapiens) (UniProt P37231). In words: qHTS assay for small molecule antagonists of peroxisome proliferator-activated receptor gamma signaling (AID 588537; active = well fitted inhibition curve with a large enough effect in the signal ratio, with a control signal flat, not every such curve was filed as active; the % refers to the signal ratio;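 note: reporter cells co-stimulated with 50 nM rosiglitazone agonist during compound treatment; % of control where 0% means no effect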). The conditions noted are these: HEK293 PPARg-UAS-bla, beta-lactamase ratio, antagonist mode; series mostly up to 76.8 µM. The procedure, abridged:
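We seeded GeneBLAzer HEK293 reporter cells at 3000 per well, allowed 6-6.5 h attachment at 37 C, then co-treated with test compound titrations and 50 nM rosiglitazone overnight (16 h). Inhibition was quantified from 460/530 nm emission ratios.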

Test [19] can be described thus: qHTS assay for small molecule agonists of the antioxidant response element (ARE) signaling pathway (AID 651741; active = well fitted activation curve with a large enough effect in the signal ratio; the % refers to the signal ratio; note: % of control where 0% means no effect). The conditions noted are these: HepG2 ARE-bla reporter, beta-lactamase FRET ratio, 16 h; series mostly up to 96 µM. A digest of the protocol:
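Compounds in DMSO are pinned onto HepG2 ARE-bla cells (2,000/well) that were preincubated 5 h; plates stay 16 h at 37 C, then beta-lactamase activity is detected with LiveBLAzer B/G substrate by fluorescence.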

Test [20] in a line: Cell Viability - LYMP2-019 (AID 973).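 Note: cells exposed to compound for 24 h at 37 °C; 0% = DMSO alone and full effect = 92 µM tetraoctylammonium bromide; nearly all actives have a fitted effect of over 55% in size.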 The conditions noted are these: LYMP2-019 lymphoblastoid cell line viability; series mostly up to 92.2 µM. A digest of the protocol:
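Human lymphoblastoid LYMP2-019 cells (2500/well) preincubated 5 h at 37 C, then treated 24 h at 37 C in complete medium. Viability by CellTiter-Glo ATP luminescence after 30 min at room temperature; AC50 from Hill fits.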

We go through seven compounds from PubChem BioAssay (NCATS).

Each structure is given as a SMILES string. “And” between values parts separate entries of the source, which are not always exact repeats. Identical values can stand only once. Inconclusive results are not listed. The source made the active and inactive calls. Unless noted, calls come from the whole dose curve; as a rule, active = well fitted curve in the direction sought with a large enough effect; inconclusive = small, poorly fitted or top-dose-only effect, or another doubt; inactive = no such curve, though single readings can be large; an effect the other way counts as inactive or inconclusive. Some results are limits rather than exact numbers.

Sequence of Bile acid receptor (Homo sapiens) (Q96RI1 whole entry, looked up): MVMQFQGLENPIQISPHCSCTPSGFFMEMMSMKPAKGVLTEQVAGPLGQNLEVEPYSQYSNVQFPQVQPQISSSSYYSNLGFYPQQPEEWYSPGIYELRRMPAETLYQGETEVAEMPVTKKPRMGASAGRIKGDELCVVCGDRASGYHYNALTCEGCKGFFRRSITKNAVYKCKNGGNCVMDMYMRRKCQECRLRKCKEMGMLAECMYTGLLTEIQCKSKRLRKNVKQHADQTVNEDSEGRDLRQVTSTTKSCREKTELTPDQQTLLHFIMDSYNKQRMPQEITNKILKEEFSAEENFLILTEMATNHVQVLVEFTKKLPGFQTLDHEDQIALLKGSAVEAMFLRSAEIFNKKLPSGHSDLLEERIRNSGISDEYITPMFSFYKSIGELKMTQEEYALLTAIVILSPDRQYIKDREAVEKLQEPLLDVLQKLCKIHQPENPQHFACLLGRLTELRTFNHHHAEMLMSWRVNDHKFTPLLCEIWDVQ
Sequence of Vitamin D3 receptor (Homo sapiens) (P11473 whole entry, looked up): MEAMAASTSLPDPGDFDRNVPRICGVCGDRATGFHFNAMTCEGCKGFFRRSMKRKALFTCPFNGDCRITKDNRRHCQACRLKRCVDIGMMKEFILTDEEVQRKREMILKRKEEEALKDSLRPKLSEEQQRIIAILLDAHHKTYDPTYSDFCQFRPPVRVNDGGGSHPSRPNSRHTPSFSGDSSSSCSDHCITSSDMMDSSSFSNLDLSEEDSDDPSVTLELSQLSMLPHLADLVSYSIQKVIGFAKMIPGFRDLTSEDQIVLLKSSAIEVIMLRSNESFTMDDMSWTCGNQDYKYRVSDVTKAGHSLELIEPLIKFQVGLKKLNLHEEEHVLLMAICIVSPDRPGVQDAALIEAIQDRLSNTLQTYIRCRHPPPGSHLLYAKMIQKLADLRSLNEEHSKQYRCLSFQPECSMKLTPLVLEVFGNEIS
Sequence of Peroxisome proliferator-activated receptor gamma (Homo sapiens) (P37231 whole entry, looked up): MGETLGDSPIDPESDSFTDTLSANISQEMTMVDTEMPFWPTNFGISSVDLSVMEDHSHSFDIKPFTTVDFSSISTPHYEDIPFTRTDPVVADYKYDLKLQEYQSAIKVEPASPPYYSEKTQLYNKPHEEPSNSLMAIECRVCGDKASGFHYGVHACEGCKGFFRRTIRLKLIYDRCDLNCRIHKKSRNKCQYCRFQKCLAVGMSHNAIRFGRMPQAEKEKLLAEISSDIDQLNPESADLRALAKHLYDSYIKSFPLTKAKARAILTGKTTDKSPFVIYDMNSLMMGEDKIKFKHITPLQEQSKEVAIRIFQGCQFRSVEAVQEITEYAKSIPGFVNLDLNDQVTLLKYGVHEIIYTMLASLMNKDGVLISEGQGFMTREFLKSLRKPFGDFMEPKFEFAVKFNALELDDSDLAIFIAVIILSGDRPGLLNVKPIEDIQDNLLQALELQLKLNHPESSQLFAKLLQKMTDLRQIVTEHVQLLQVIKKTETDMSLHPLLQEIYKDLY
Sequence of Peroxisome proliferator-activated receptor delta (Homo sapiens) (Q03181 whole entry, looked up): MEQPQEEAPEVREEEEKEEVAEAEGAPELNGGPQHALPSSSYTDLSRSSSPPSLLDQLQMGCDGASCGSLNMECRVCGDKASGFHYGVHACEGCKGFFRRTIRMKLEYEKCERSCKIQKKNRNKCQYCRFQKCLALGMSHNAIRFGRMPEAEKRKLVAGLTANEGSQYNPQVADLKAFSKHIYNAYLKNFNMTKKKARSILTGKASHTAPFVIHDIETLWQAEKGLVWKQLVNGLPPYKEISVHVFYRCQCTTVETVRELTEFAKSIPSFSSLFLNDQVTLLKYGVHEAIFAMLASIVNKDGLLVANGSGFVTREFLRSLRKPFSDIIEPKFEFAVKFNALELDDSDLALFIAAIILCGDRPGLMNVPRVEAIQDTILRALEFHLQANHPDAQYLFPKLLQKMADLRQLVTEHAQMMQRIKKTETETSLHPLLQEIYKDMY

On to `Cc1cccc(C#N)c1`, for which, in test [1], the Potency was > 92 µM (inactive). In [2], the activity change, negative = cytotoxicity is -15.8% (inactive). Further, the caspase-3 activation was 0.831% (inactive) in [3], -2.05% (inactive) in [7] and 10.9% (inactive) in test [8]. The compound was classed as inactive in [4], in [5], in test [6], in test [11], in test [14] and in test [15]. The Potency result in test [9], in test [10] and in test [13] was “inactive” throughout. Besides, in test [12], the max response turned out to be 57%.

As for `Cc1cccc([N+](=O)[O-])c1`, the Potency in test [16] was > 92 µM (inactive). The activity change, negative = cytotoxicity in test [2] was -17.5% (inactive). The figures for the caspase-3 activation in test [3] and in test [8] were -1.23% (inactive) and 5.52% (inactive), respectively. In addition, the call in test [17], in test [11], in [14] and in [15] was inactive. In addition, the max response in test [12] was 12.7% and -9.62%. For the same compound, the Potency result in test [13], in test [18] and in test [19] was “inactive” in each case.

As for `OCC(Br)CBr` (stereo not given), the Potency in [16] is > 92 µM (inactive). Besides, the caspase-3 activation in test [3] was 0.101% (inactive); in test [7] it was -2.35% (inactive). In addition, the result in test [17], in test [6], in test [11], in test [14] and in test [15] was inactive. The Potency entry in test [9], in test [20], in test [13], in [18] and in [19] was “inactive” each time. The max response in test [12] was determined as 7.4%.

Consider `O=C=NC1CCCCC1`, for which, in test [1], the Potency was > 92 µM (inactive). For the same compound, the activity change, negative = cytotoxicity in test [2] was -1.14% (inactive) and -2.08% (inactive). The caspase-3 activation was -0.599% (inactive) and -1.26% (inactive) in test [3]; 0.146% (inactive) and -1.42% (inactive) in test [7]. Further, the result in test [17], in test [6], in test [11], in test [14] and in test [15] was inactive. Besides, the Potency entry in test [9], in [20], in test [18] and in [19] was “inactive” each time.

Consider `N#CCCCl`, for which the Potency in [16] and in test [1] was > 92 µM (inactive) each time. For the same compound, the activity change, negative = cytotoxicity in test [2] was -5.02% (inactive) and -15.1% (inactive). Also, the result in test [4], in [17], in test [6], in [14] and in [15] was inactive. For the same compound, the caspase-3 activation was -0.53% (inactive) and -2.33% (inactive) in test [7]; -13% (inactive) and 8.86% (inactive) in test [8]. Further, in test [19], the Potency result was “inactive”.

Regarding `Clc1nc(Cl)nc(Cl)n1`, in test [16], the Potency is > 92 µM (inactive). In addition, in [2], the activity change, negative = cytotoxicity is -8.17% (inactive). Also, the caspase-3 activation in [3] was 0.301% (inactive); in test [7] it was 1.31% (inactive). The outcome in test [5], in [6], in test [14] and in test [15] was inactive. Moreover, the Potency result in test [9], in [13] and in [19] was “inactive” in each case. Besides, in [12], the max response was -3.59% and 8.32%.

As for `CCOP(=S)(OCC)Oc1ccc([N+](=O)[O-])cc1`, the Potency in [16] and in test [1] was > 92 µM (inactive) throughout. In addition, the caspase-3 activation in [3] was -2.23% (inactive) and 0.755% (inactive); in test [7] it was -4.19% (inactive) and -4.51% (inactive). Also, the compound was classed as inactive in [4], in test [5] and in [6]. In addition, the Potency result in test [9], in test [20], in test [13], in [18] and in test [19] was “inactive” each time. For the same compound, the max response in [12] is 12.5% and -2.14%.
